Laboratory results: PubChem BioAssay
Active and inactive are the calls of the source. Unless noted, the rule behind the calls is not given here.

Key:
[1] = anti-His antibody binders, primary screen, artefact control for SMM control protein annotation, biochemical, small-molecule microarray, 635 nm fluorescence (AID 1128); details: anti-His Alexa647 antibody binding, higher = more signal;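 note: score merges feature fluorescence with signal-to-noise for each printed compound spot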
[2] = test system: Human papillomavirus type 1a E7 protein (residues 1-88); test: HPV1a E7 small-molecule binders, primary screen, biochemical, small-molecule microarray, residues 1-88, 635 nm (AID 1129); details: small-molecule microarray binding, fluorescence 635 nm; higher = more signal
[3] = target: Focal adhesion kinase 1 (Homo sapiens) (UniProt Q05397); test: small-molecule microarray binders of FAK, primary screen, biochemical, 635/667 nm fluorescence, BSA, DTT (AID 1130); details: PTK2 binding, 635 nm fluorescence, higher = more signal;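 note: composite of spot emission at 667 nm and signal to noise over triplicate slides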
[4] = test system: Fibrinogen (Alexa647-labelled); test: fibrinogen binders on compound microarrays, profiling panel, artefact control for SMM control-protein annotation, biochemical, small-molecule microarray, 635/667 nm fluorescence (AID 1131); details: fibrinogen-A647 binding fluorescence, higher = more signal;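 note: z-score merges 667 nm fluorescence with per-spot signal-to-noise over triplicate slides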
[5] = target: Follistatin (Homo sapiens) (UniProt P19883); test: follistatin binders on small-molecule microarrays, primary screen, biochemical, small-molecule microarray, 635/667 nm fluorescence (AID 1132); details: FST binding, 635 nm fluorescence, higher = more signal
[6] = target: Fibroblast growth factor 2 (Homo sapiens) (UniProt P09038); test: FGF2 binders on small-molecule microarrays, primary screen, biochemical, small-molecule microarray, 635/667 nm fluorescence (AID 1133); details: small-molecule microarray binding, FGF2, fluorescence 635/667; higher = more signal
[7] = mitochondrial membrane potential change in A549 cells, profiling panel, cell-based, JC-1 fluorescence, basal, 24 h, 100 nL (AID 1138); details: higher = more signal;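 note: A549 lung adenocarcinoma cells under basal conditions with no added stimulus; test concentration not given here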
Lefty1 = Lefty1 binders on small-molecule microarrays, primary screen, biochemical, small-molecule microarray, 635/667 nm fluorescence (AID 1139); details: small-molecule microarray binding, fluorescence 635/667; higher = more signal
[8] = test system: wheat germ agglutinin (Triticum aestivum), Alexa647-labelled; test: wheat germ agglutinin binders on compound microarrays, profiling panel, artefact control for SMM control-protein annotation, biochemical, small-molecule microarray, 635/667 nm fluorescence (AID 1140); details: WGA-A647 binding, 635 nm fluorescence, higher = more signal;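 note: score merges 667 nm feature emission with signal to noise over triplicate slides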
[9] = target: Luciferin 4-monooxygenase (Photinus pyralis) (UniProt P08659); test: firefly luciferase enzyme inhibitors, primary screen, biochemical, luminescence, purified enzyme, 2006 set (AID 1141); details: SteadyGlo luminescence, 30 min, higher = more signal, called active from +8 up or from −8 down;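 note: cell-free assay with purified firefly luciferase at 100 ng per well in PBS; test concentration not given here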
[10] = test system: Wnt5a (protein binding on small-molecule microarray); test: Wnt5a binders on small-molecule microarray, primary screen, biophysical, 635/667 nm fluorescence (AID 1142); details: 635 nm fluorescence, higher = more signal;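 note: fluorescence read at 667 nm with signal to noise per printed feature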
[11] = cell viability in Huh7 cells, primary screen, cytotoxicity control for HCV replication inhibitor project, CellTiter-Glo luminescence, basal, 48 h (AID 1143); details: Huh7 HCV replicon, higher = more signal, called active from +8 up or from −8 down;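 note: Huh7 hepatoma cells carrying a hepatitis C replication reporter with no stimulus; test concentration not given here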
[12] = P. aeruginosa biofilm formation inhibitors, primary screen, PAO1 strain, BacTiter-Glo luminescence, LB-PBS (AID 1144); details: 12 h, higher = more signal
[13] = CREB reporter modulators without forskolin, primary screen, cell-based, PC12, CRE-LacZ reporter, unstimulated (AID 1145); details: no forskolin, luminescence, 4.5 h, higher = more signal, called active from +8 up or from −8 down
[14] = CREB reporter modulators under forskolin, primary screen, cell-based, PC12, CRE-LacZ reporter, forskolin-stimulated (AID 1146); details: luminescence, 4.5 h, higher = more signal, called active from +8 up or from −8 down;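 note: PC12 cells with 6xCRE LacZ reporter stimulated by forskolin 10 µM; beta-galactosidase reporter signal reflecting CREB driven transcription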
[15] = target: Streptavidin (Streptomyces avidinii) (UniProt P22629); test: streptavidin binders on small-molecule microarray, primary screen, artefact control for SMM compound annotation, biophysical, 635/667 nm fluorescence (AID 1147); details: streptavidin binding, higher = more signal;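 note: signal reflects streptavidin binding to arrayed compounds as a control protein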
[16] = small-molecule binders of probe aInhba, primary screen, biochemical, small-molecule microarray, 635/667 nm fluorescence (AID 1148); details: higher = more signal;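 note: score merges 667nm spot fluorescence with signal-to-noise for antibody binding to printed compounds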
Torsin-1A (Homo sapiens) [17] = target: Torsin-1A (Homo sapiens) (UniProt O14656); test: torsin A binders from cell lysate, primary screen, small-molecule microarray, wild-type, 635/667 nm (AID 1149); details: COS7 hTOR1A-WT lysate, 635 nm fluorescence, higher = more signal
Torsin-1A (Homo sapiens) [18] = target: Torsin-1A (Homo sapiens) (UniProt O14656); test: small-molecule binders of mutant TOR1A in lysate, primary screen, cell lysate, small-molecule microarray, COS7 lysate, 635/667 nm fluorescence (AID 1150); details: COS7 hTOR1A mutant lysate, 635 nm fluorescence, higher = more signal;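 note: score pools 667 nm emission and signal to noise measuring lysate protein binding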
[19] = test system: Sonic hedgehog protein (Shh); test: small-molecule binders of Shh protein, primary screen, biochemical, small-molecule microarray, 635/667 nm fluorescence (AID 1151); details: small-molecule microarray binding, 635 nm fluorescence; higher = more signal;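 note: Shh protein binding to compounds spotted on small-molecule microarray slides; score combines spot fluorescence intensity with signal-to-noise across triplicate slides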

Torsin-1A (Homo sapiens), sequence (O14656 whole entry, looked up): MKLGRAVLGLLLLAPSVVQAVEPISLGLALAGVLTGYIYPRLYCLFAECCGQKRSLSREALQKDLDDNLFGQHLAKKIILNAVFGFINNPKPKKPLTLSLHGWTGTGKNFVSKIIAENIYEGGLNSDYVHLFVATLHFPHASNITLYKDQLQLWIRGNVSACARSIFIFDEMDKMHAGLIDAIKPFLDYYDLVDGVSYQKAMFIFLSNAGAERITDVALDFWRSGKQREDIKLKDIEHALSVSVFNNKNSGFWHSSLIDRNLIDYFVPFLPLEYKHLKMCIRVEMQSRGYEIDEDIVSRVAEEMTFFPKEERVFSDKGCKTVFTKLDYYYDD
Streptavidin (Streptomyces avidinii), sequence (P22629 whole entry, looked up): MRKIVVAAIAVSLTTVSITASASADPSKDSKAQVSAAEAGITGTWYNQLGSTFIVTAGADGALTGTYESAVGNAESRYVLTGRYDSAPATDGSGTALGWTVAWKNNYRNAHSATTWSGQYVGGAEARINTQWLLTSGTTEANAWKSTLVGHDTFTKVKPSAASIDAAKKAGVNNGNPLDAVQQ
Luciferin 4-monooxygenase (Photinus pyralis), sequence (P08659 whole entry, looked up): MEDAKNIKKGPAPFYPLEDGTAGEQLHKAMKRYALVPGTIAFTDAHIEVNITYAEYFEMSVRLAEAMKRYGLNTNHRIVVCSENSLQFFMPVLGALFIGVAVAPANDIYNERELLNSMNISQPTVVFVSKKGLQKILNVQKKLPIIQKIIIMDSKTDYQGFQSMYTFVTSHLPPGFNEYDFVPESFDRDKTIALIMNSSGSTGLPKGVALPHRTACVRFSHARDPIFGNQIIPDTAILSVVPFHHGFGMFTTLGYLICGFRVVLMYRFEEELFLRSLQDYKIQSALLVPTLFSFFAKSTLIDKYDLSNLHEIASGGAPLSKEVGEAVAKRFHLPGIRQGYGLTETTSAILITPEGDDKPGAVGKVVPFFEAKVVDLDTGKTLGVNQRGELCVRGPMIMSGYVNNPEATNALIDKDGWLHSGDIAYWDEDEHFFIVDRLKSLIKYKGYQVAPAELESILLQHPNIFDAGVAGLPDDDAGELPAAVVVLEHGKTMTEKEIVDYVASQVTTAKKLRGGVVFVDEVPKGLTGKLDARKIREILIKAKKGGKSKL
Follistatin (Homo sapiens), sequence (P19883 whole entry, looked up): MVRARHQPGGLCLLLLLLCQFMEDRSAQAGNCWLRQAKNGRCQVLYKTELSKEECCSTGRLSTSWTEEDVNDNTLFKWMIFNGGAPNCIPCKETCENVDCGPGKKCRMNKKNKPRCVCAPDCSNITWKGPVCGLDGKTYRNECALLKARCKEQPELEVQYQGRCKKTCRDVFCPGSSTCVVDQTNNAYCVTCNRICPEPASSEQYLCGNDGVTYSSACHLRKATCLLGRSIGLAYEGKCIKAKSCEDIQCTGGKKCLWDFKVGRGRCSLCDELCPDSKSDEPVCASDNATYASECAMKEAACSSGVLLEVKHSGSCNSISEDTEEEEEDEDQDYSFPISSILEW
Focal adhesion kinase 1 (Homo sapiens), sequence (Q05397 whole entry, looked up): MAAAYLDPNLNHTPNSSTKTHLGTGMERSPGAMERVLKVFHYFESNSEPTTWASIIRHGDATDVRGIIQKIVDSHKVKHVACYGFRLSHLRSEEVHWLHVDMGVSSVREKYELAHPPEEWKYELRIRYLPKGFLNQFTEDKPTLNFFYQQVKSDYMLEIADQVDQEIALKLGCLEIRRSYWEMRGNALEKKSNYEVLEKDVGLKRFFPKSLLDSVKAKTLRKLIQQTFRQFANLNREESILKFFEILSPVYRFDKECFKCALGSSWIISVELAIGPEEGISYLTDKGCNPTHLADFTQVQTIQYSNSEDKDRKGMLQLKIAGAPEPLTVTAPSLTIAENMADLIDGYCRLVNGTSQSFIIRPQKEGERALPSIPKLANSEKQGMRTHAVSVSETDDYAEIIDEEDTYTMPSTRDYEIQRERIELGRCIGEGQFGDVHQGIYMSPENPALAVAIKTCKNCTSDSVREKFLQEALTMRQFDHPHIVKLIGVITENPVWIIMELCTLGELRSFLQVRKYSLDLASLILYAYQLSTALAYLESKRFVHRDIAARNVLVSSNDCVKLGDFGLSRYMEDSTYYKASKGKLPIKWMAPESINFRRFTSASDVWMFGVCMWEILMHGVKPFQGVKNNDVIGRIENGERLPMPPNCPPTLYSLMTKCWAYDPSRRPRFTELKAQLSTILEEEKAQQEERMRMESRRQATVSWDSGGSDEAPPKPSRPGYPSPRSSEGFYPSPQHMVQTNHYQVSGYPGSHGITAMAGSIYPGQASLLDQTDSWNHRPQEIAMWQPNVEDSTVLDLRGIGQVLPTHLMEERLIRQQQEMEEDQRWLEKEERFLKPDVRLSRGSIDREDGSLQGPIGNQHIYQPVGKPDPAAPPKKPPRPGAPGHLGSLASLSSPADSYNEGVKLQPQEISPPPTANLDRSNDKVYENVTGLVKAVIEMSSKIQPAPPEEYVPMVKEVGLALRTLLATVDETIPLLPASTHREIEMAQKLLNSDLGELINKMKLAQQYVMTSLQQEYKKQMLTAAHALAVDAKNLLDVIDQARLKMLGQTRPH
Fibroblast growth factor 2 (Homo sapiens), sequence (P09038 whole entry, looked up): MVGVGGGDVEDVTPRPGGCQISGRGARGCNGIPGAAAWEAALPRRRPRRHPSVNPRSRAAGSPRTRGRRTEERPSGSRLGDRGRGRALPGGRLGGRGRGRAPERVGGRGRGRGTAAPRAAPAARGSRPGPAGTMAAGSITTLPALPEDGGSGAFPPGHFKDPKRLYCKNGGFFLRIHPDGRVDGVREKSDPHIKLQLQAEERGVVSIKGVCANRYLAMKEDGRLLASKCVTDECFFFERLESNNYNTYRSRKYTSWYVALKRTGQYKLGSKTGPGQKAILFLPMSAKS

Compound | composite z-score [1] | composite z-score [2] | composite z-score [3] | composite z-score [4] | composite z-score [5] | composite z-score [6] | z-score [7] | composite z-score (Lefty1) | composite z-score [8] | z-score [9] | composite z-score [10] | z-score [11] | z-score [12] | z-score [13] | z-score [14] | composite z-score [15] | composite z-score [16] | composite z-score (Torsin-1A (Homo sapiens) [17]) | composite z-score (Torsin-1A (Homo sapiens) [18]) | composite z-score [19]
C[C@@H]1ON(c2ccc(I)cc2)[C@H](c2cccc(NC(=O)OCC3c4ccccc4-c4ccccc43)c2)[C@H]1C(=O)N1C(=O)OC[C@H]1Cc1ccccc1 | 0.296 | 0.506 | -0.0828 | 0.544 | 0.566 | 0.249 | 1.37 | 0.593 | 0.334 | -1.24 (inactive) | 0.0217 | -0.659 (inactive) | -0.215 (inactive) | 2.13 (inactive) | -0.0677 (inactive) | 0.226 | -0.0893 | 0.579 | -0.0059 | 0.851
[N-]=[N+]=NCc1ccccc1[C@@H]1OC(c2ccc(OCCCO)cc2)=N[C@]1(Cc1ccccc1N=[N+]=[N-])C(=O)O | 3.38 | 1.23 | 0.334 | 1.04 | 1.1 | 0.626 | -0.652 | -0.132 | 1.21 | -5.68 (inactive) | 1.04 | -2.25 (inactive) | -1.09 (inactive) | 0.526 (inactive) | -0.638 (inactive) | 0.488 | 0.587 | 0.177 | 0.585 | -0.379
CN(C)CCCC[C@@H]1NC(=O)[C@@H]2C[C@H](C(=O)NCCCCCN)[C@H](c3cccc(OCCO)c3)N2C1=O | 2.76 | 1.05 | -0.155 | 0.851 | 1.08 | 1.25 | 2.13 | 0.908 | 0.632 | -1.6 (inactive) | 0.132 | -0.716 (inactive) | -0.241 (inactive) | -0.118 (inactive) | -0.469 (inactive) | 0.909 | -0.101 | 0.433 | 0.0162 | 1.58
CCCNC(=O)[C@@]1(c2ccc([N+](=O)[O-])cc2)CC(=O)N(C(C)C)[C@@H]1c1ccc(CO)cc1 | 0.736 | 0.143 | 0.856 | -1.19 | -0.742 | -0.914 | -0.837 | -0.844 | 1.19 | -0.113 (inactive) | -0.47 | -1.22 (inactive) | 0.313 (inactive) | 0.558 (inactive) | 0.282 (inactive) | -1.07 | -0.153 | -2.12 | -0.42 | -0.738
CCCN1C(=O)[C@@]2(c3ccc([N+](=O)[O-])cc3)CC(=O)N(CC34CC5CC(CC(C5)C3)C4)[C@@H]2c2ccc(CO)cc21 | -0.0371 | -1.01 | 0.195 | -0.171 | 1.23 | 1.12 | -0.284 | -0.0689 | -0.0176 | -0.366 (inactive) | -0.347 | -0.0818 (inactive) | 0.312 (inactive) | 0.272 (inactive) | 1 (inactive) | -0.192 | 0.0588 | -1.21 | 0.019 | 0.102
